Measurements from PubChem BioAssay (NCI).
This is part of a sample that, as a whole, favours compounds with a hit. Of some 79,000 tested, about 15% had one in any assay. Calls of active or inactive are those of the source. Rule as the data show it: active = growth inhibition above about 70%; inactive = the rest.

Columns and labels:
[1] = NCI Yeast Anticancer Drug Screen. Data for the rad50 strain (AID 155);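 also: 0% = growth of vehicle-only cultures of the same strain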; conditions: S. cerevisiae rad50 strain growth inhibition, stronger effect = higher value
In short: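 Inhibition values express reduced yeast growth in compound-treated cultures relative to vehicle-treated controls.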

[2] = NCI Yeast Anticancer Drug Screen. Data for the mec2-1 strain (AID 157); conditions: S. cerevisiae mec2-1 strain, stronger effect = higher value
In short: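 Growth inhibition is read against vehicle-treated controls after compound exposure of the mec2-1 yeast strain, which is defective in DNA damage repair or cell cycle control.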

[3] = NCI Yeast Anticancer Drug Screen. Data for the sgs1 mgt1 strain (AID 161);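 also: 0% = growth of cultures given vehicle only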; conditions: S. cerevisiae sgs1 mgt1 strain, stronger effect = higher value
In short: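 Percent growth inhibition was derived by comparing compound-exposed mutant yeast with vehicle-exposed cultures. The strain carries alterations in DNA damage repair.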

[4] = NCI Yeast Anticancer Drug Screen. Data for the cln2 rad14 strain (AID 165);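 also: 0% = growth equal to vehicle treated cultures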; conditions: S. cerevisiae cln2 rad14 strain, stronger effect = higher value
In short: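 Growth inhibition, relative to vehicle-treated controls, is the read-out. The test organism is a yeast strain with defined genetic alterations, cln2 rad14.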

[5] = NCI Yeast Anticancer Drug Screen. Data for the bub3 strain (AID 167); conditions: S. cerevisiae bub3 mutant strain, stronger effect = higher value
In short: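 Steps: expose the mutant yeast strain to compound; grow alongside vehicle-treated cultures; measure growth; express inhibition against the vehicle cultures.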

[6] = NCI Yeast Anticancer Drug Screen. Data for the mlh1 rad18 strain (AID 175); conditions: S. cerevisiae mlh1 rad18 strain growth inhibition, stronger effect = higher value
In short: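 Cells of a genetically altered yeast strain, deficient in DNA damage repair, were treated with compound. Their growth was then compared with that of vehicle-treated cultures to give inhibition.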

[7] = at 5.0 µM (retest, dose inferred, filed as 0.5)
[8] = at 50.0 µM (retest, dose inferred, filed as 5.0)

Measured: growth inhibition

O=C(N/C(=C\c1ccccc1Cl)c1nc2ccccc2s1)c1ccccc1
inactive: [1]; [7] 20% | [2]; [7] 13% | [3]; [7] 54% | [4]; [7] 11% | [5]; [7] 30% | [6]; [7] 20%
active: [1]; [8] 99% | [1]; at 50.0 µM 99% | [2]; [8] 99% | [2]; at 50.0 µM 99.2% | [3]; [8] 99% | [3]; at 50.0 µM 99.2% | [4]; [8] 99% | [4]; at 50.0 µM 99% | [5]; [8] 99% | [5]; at 50.0 µM 98.8% | [6]; [8] 99% | [6]; at 50.0 µM 99.1%

O=C1CCSC(=S)N1c1ccc(N=Nc2ccccc2)cc1
inactive: [1]; [7] 57% | [2]; [7] 9% | [3]; [7] 20% | [4]; [7] 11% | [4]; [8] 13% | [5]; [7] 0% | [5]; [8] 4% | [6]; [7] 18%
active: [1]; [8] 94% | [1]; at 50.0 µM 75.4% | [2]; [8] 91% | [2]; at 50.0 µM 97.6% | [3]; [8] 94% | [3]; at 50.0 µM 97.2% | [4]; at 50.0 µM 84% | [5]; at 50.0 µM 93.5% | [6]; [8] 94% | [6]; at 50.0 µM 94.5%

O=[N+]([O-])c1ccc(-c2nc3ccc(F)cc3[nH]2)o1
inactive: [4]; [7] 34%
active: [1]; [7] 73% | [1]; [8] 99% | [1]; at 50.0 µM 99.6% | [2]; [7] 90% | [2]; [8] 99% | [2]; at 50.0 µM 99.8% | [3]; [7] 86% | [3]; [8] 100% | [3]; at 50.0 µM 99.7% | [4]; [8] 98% | [4]; at 50.0 µM 98.5% | [5]; [7] 70% | [5]; [8] 100% | [5]; at 50.0 µM 99.7% | [6]; [7] 94% | [6]; [8] 99% | [6]; at 50.0 µM 99.7%

Cc1c2cc(Cl)ccc2cc2c1ccc1ccccc12
inactive: [1]; [7] 12% | [1]; [8] 5% | [2]; [7] -7% | [2]; [8] 6% | [3]; [7] 2% | [3]; [8] 14% | [4]; [7] -3% | [4]; [8] 8% | [5]; [7] -6% | [5]; [8] -4% | [6]; [7] -4% | [6]; [8] 16%
active: [1]; at 50.0 µM 96.7% | [2]; at 50.0 µM 98.8% | [3]; at 50.0 µM 99.2% | [4]; at 50.0 µM 70.8% | [5]; at 50.0 µM 96.5% | [6]; at 50.0 µM 98.5%

COC1(OC)OC2=C(OC1(OC)OC)c1ccccc1C2=O
inactive: [1]; [7] 8% | [1]; [8] 12% | [1]; at 50.0 µM 37.9% | [2]; [7] 9% | [2]; [8] 14% | [2]; at 50.0 µM -13.1% | [3]; [7] 5% | [3]; [8] 7% | [3]; at 50.0 µM -11.8% | [4]; [7] 5% | [4]; [8] 3% | [4]; at 50.0 µM -15.2% | [5]; [7] 4% | [5]; [8] 8% | [5]; at 50.0 µM -16.6% | [6]; [7] 14% | [6]; [8] 12% | [6]; at 50.0 µM -55.2%

Cc1cc(N2C(=O)CSC2=S)ccc1Cl
inactive: [1]; [7] -3% | [1]; [8] 1% | [1]; at 50.0 µM 61.1% | [2]; [7] -4% | [2]; [8] -2% | [2]; at 50.0 µM 21.9% | [3]; [7] -2% | [3]; [8] 8% | [4]; [7] -2% | [4]; [8] -17% | [4]; at 50.0 µM 12.8% | [5]; [7] -6% | [5]; [8] -1% | [5]; at 50.0 µM 7.95% | [6]; [7] -6% | [6]; [8] 0% | [6]; at 50.0 µM 51.2%
active: [3]; at 50.0 µM 79.2%
